Structures are written as SMILES. Activity calls are given as the source filed them. The calls were made as follows: active = hit-call score of the fitted dose curve at least 0.9, where 1 is the maximum; inactive = score below 0.9.

Chain of Transcriptional activator Myb (Homo sapiens) (P10242 whole entry, looked up): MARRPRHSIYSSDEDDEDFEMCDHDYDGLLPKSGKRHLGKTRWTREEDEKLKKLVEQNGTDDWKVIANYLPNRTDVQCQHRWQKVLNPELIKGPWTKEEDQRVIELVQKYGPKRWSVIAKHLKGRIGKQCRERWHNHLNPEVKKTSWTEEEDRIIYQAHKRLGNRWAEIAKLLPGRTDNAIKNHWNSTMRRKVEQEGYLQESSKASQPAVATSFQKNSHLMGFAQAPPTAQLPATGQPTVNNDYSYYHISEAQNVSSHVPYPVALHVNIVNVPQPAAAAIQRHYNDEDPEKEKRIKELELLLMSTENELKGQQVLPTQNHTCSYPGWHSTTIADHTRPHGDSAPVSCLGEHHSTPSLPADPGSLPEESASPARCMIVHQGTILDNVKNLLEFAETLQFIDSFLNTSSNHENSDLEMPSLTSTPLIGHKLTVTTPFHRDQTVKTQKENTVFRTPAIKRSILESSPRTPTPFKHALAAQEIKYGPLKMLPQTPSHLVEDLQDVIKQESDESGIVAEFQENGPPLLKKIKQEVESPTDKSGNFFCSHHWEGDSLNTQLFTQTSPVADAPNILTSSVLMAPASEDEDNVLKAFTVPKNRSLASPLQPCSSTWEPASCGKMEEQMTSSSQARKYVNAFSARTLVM

In this assay the target is Transcriptional activator Myb (Homo sapiens) (UniProt P10242). In words: ATG_Myb_CIS: Attagene CIS-FACTORIAL HepG2 Assay for human Myeloblastosis (Myb) Proto-Oncogene Transcription Factor (AID 2282986). The conditions noted are these: HepG2 Attagene CIS-FACTORIAL Myb reporter transcription; actives raise or lower the signal. The protocol:
ATG_CIS is a cell-based, multiplexed-readout assay that uses HepG2, a human liver cell line, with measurements taken at 24 hours after chemical dosing in a 24-well plate.ATG_Myb_CIS is one of 52 assay component(s) measured or calculated from the ATG_CIS assay. It is designed to make measurements of mRNA induction, a form of inducible reporter, as detected with fluorescence intensity signals by Reverse transcription polymerase chain reaction (RT-PCR) and Capillary electrophoresis technology.Data from the assay component ATG_Myb_CIS was analyzed into 1 assay endpoint. This assay endpoint, ATG_Myb_CIS, was analyzed with bidirectional fitting relative to DMSO as the negative control and baseline of activity. Using a type of inducible reporter, measures of mRNA for gain or loss-of-signal activity can be used to understand the reporter gene at the transcription factor-level as they relate to the gene MYB. Furthermore, this assay endpoint can be referred to as a primary readout, because this assay has produced multiple assay endpoints where this one serves a reporter gene function. To generalize the intended target to other relatable targets, this assay endpoint is annotated to the dna binding intended target family, where the subfamily is MYB proteins.
Human liver HepG2 cells are transiently transfected with multiple reporter transcription units (MRTUs) in 6-well plates using FuGene 6 reagent (Roche; 3 ml FuGene/1 mg DNA). The MRTU constructs are regulated by a cis-regulating element (promoter). […] A major difference between the CIS and TRANS system is that in CIS activities of endogenous TFs are measured, whereas the TRANS assay evaluates changes in activities of exogenous, chimeric NR-Gal4 proteins. […] At the end of 24 hour incubation, total RNA was isolated using TriZol reagent (Invitrogen). The isolated RNA is then reverse-transcribed using oligo(dT) primer and Mo-MLV reverse transcriptase (Invitrogen) with DNAse I (Ambion) treatment for 30 min. The one-tenth of the produced cDNA was amplified by PCR using Taq DNA polymerase (Invitrogen) and two reporter sequence-specific primers. The PCR products were fluorescently labeled by primer extension with 6-arboxyfluorescein (6-FAM) 5'-labeled reporter sequence-specific primer (2 min at 95 C, 20 s at 68 C and 10 min at 72 C) and these products were digested with 5U of HpaI (New England Biolabs) for 2h at 37 C. The fragments were purified using Qiaquick PCR columns (Qiagen), analyzed on an ABI 3130xL genetic analyzer (Applied Biosystems) with peak positions identified by using a set of X-rhodamine (ROX)-labeled MapMarker1000 molecular weight standards (BioVentures). The raw capillary electrophoresis data was processed using Attagraph software (Attagene).
Take `CCOc1ccccc1OCC`: the call was inactive.
Same read-out and setting: under `CN1[C@@H]2CC(OC(=O)[C@H](CO)c3ccccc3)C[C@H]1[C@@H]1O[C@@H]12` (stereo not given in full) stands “inactive”; under `CC(C)C[C@H]1C(=O)N2CCC[C@H]2[C@]2(O)O[C@](NC(=O)[C@@H]3C=C4c5cccc6[nH]c(Br)c(c56)C[C@H]4N(C)C3)(C(C)C)C(=O)N12`, “inactive”.
Same read-out and setting: next, `OCCOc1cccc(OCCO)c1`: “inactive”.
Still for that read-out and setting: next, `CCCCCCC#CC(=O)OC`: “inactive”.
For `O=Nc1ccc(Nc2ccccc2)cc1`, the result was inactive.
On the same count and under the same terms, under `CNC(=O)Oc1ccc2c(c1)[C@]1(C)CCN(C)[C@@H]1N2C` stands “inactive”; under `OCCOCCOCCOCCO`, “inactive”.
Still for that read-out and setting: next, `CCC(C(=O)NC(N)=O)c1ccccc1` (stereo not given): “inactive”.
Take `Nc1cc(N)cc(C(=O)O)c1`: the compound was called inactive.
Same read-out and setting: next, `CC(=O)O[C@H](CC(=O)[O-])C[N+](C)(C)C`: “inactive”.
As to `O=Cc1ccc(Cl)c([N+](=O)[O-])c1`, the AC50 (commonly the concentration giving half of the maximal activity seen) was 144 µM (active).
For the compound `CC(=O)/C=C/C1=C(C)CCCC1(C)C`, the call was inactive.
The same measure, in the same setting: next, `CC1COc2ccccc2N1C(=O)C(Cl)Cl` (stereo not given): “inactive”.
Still for that read-out and setting: next, `CC(=O)O[C@]1(C(C)=O)CC[C@H]2[C@@H]3C[C@H](C)C4=CC(=O)CC[C@]4(C)[C@H]3CC[C@@]21C`: “inactive”; `CNCCO`: “inactive”.
Same read-out and setting: next, `FC1(F)C(F)(F)C(F)(F)C2(F)C(F)(C1(F)F)C(F)(F)C(F)(F)C1(F)C(F)(F)C(F)(F)C(F)(F)C(F)(F)C12F` (stereo not given): “inactive”.
With `Nc1cc([N+](=O)[O-])ccc1Cl`, the call was inactive.
On to `O=C1CCCCCCCCCCCCCCO1`, for which the result was inactive.
On the same count and under the same terms, next, `C=CCOc1nc(OCC=C)nc(OCC=C)n1`: “inactive”; `CCCCC(CC)COCCC#N` (stereo not given): “inactive”; `CC(C)=CCCC(C)CC=O` (stereo not given): “inactive”.
Still for that read-out and setting: under `COCCCOc1ccnc(CS(=O)c2nc3ccccc3[nH]2)c1C` (stereo not given) stands “inactive”.
Same read-out and setting: under `CC(C#N)(CCC(=O)O)N=NC(C)(C#N)CCC(=O)O` (stereo not given) stands “inactive”.
Regarding `Cc1cccc(Nc2ccccc2C(=O)O)c1C`, the compound was called inactive.
In the case of `CC1=CCC(O)(C(C)C)CC1` (stereo not given), the compound was called inactive.
Turning to `N#Cc1nc(Cl)c(Cl)c(Cl)c1Cl`, the AC50 was 2.71 µM (active).
Turning to `C=C(C)C1CCC(C)CC1O` (stereo not given), the call was inactive.
On to `Cc1ccc(O)c(C(C)(C)C)c1`, for which the AC50 is 184 µM (active).
As for `CCCCCCCCCCC(CO)CCCCCCCC` (stereo not given), the compound was called inactive.
On the same count and under the same terms, next, `NC(=O)c1ccccc1Cl`: “inactive”.
Still for that read-out and setting: under `O=C(O)c1cn(C2CC2)c2cc(N3CCNCC3)c(F)cc2c1=O` stands “inactive”; under `O=C(O)c1ccc([N+](=O)[O-])cc1`, “inactive”; under `CC(=O)Nc1ccc(C)cc1C`, “inactive”.
Same read-out and setting: next, `COC(=O)C1=C(C)NC(C)=C(C(=O)OCCN(C)Cc2ccccc2)C1c1cccc([N+](=O)[O-])c1` (stereo not given): “inactive”; `CCC/C=C/C=O`: “inactive”; `O=C(O)CCCCCCCCCCC(=O)O`: “inactive”.
For `O=S(=O)(O)c1cccc2c(S(=O)(=O)O)cccc12`, the compound was classed as inactive.
The same measure, in the same setting: under `CC(C)(COC(=O)c1ccccc1)COC(=O)c1ccccc1` stands “inactive”; under `CN(C)CCOCCN(C)C`, “inactive”.

Source of the values: PubChem BioAssay (EPA / NIEHS).
